# Measured values as given in PubChem BioAssay AID1039 (National Center for Advancing Translational Sciences (NCATS), 2008).
# Activity calls are given as the source filed them. Where a call stands in place of a potency, no number is given. Calls follow the shape of the full dose curve.
# Test: Normal 2 Cell Viability Secondary Assay for qHTS Assay for Epigenetic Modulators
# Conditions: Normal 2 bronchial epithelial viability, MTS, 4 days
# Description: NIH Molecular Libraries Screening Centers Network [MLSCN] NIH Chemical Genomics Center [NCGC] MLSCN Grant: 1 X01 MH079860-01 Assay Provider: Elisabeth D. Martinez, University of Texas SW Medical Center NCGC Assay Overview: This secondary assay characterizes selected actives identified in the qHTS of the Locus Derepression (LDR) assay (PubChem AID 597). The LDR assay detects the derepression of a GFP reporter that is stably integrated in a region of the genome of murine c127i mammary cells that is presumably silenced. Compounds that cause derepression of the locus to express GFP are identified by enumerating GFP positive cells using a laser-scanning microplate cytometer. Selected LDR actives were assayed for killing of Normal 2, a patient-derived normal bronchial epithelial line matched to NSCLC 2, a nonsmall cell lung carcinoma line from the same patient. The Normal 2 line assays the cytoxicity of test compounds on normal lung cells. Normal 2 cell viability was measured using Cell Titer 96 AQueous One (Promega), an assay which detects the ability of metabolically active cells to reduce a tetrazolium salt substrate (MTS), into a soluble formazan product that can be measured by colorimetry.
# NCGC Assay Protocol Summary Normal 2 cells were plated in 96-well flat bottom tissue culture dishes (Corning) and grown overnight at 37 C and 5% CO2, then treated with compounds, incubated 4 days, and assayed for viability using the Cell Titer 96 AQueous One kit (Promega) according to the manufacturer's protocol. Absorbance at 490 nm and 650 nm (reference) was measured by a Spectra Max (Molecular Devices). Data were normalized to the untreated control (100% viability). Each cell line was tested in one or two independent assays, each containing 4 or 8 replicates. For further details, see R.L. Johnson, W. Huang, A. Jadhav, C.P. Austin, J. Inglese, E.D. Martinez, A Quantitative High-Throughput Screen Identifies Potential Epigenetic Modulators of Gene Expression, Analytical Biochemistry (2007), doi: 10.1016/j.ab.2007.12.028
SMILES,outcome,Potency
O=C(CSc1cccc2cccnc12)NCc1ccccc1,inactive,
CC(/C=C/C(=O)NO)=C\[C@@H](C)C(=O)c1ccc(N(C)C)cc1,inactive,
CC(C)C(=O)NC(c1ccco1)c1ccc2cccnc2c1O (stereo not drawn),,10 µM (active)
O=Nc1ccc(O)c2ncccc12,,9 µM (active)
CC(C)C(=O)NC(c1ccc(N(C)C)cc1)c1ccc2cccnc2c1O (stereo not drawn),,5 µM (active)
CC(C)C(=O)NC(c1ccco1)c1cc([N+](=O)[O-])c2cccnc2c1O (stereo not drawn),,2 µM (active)
CN1C(=S)SC(c2ccccc2)N(C)C1c1ccccc1 (stereo not drawn),inactive,
O=C(CSc1cccc2cccnc12)N1CCCC1,inactive,
